# CaV13 ICDI inh = Disruptors of the CACNA1D IQ motif to Ca2+-dependent inactivation inhibitor domain association, primary screening, Förster resonance energy transfer in intact living …; HEK cells, CFP/YFP FRET ICDI-IQ, plate reader, 10 min; percent FRET-ratio fall versus neutral wells; inhibition, % at 12.3 µM; 340,000 compounds, 0.098% hits;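 active = mean replicate inhibition of at least 30% and at least 1% of replicates passing that level; inconclusive = only one of the two criteria is met; inactive = neither criterion is met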;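 note: 0% = median of the neutral control wells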
# IDE cell activ = IDE (human) activation, cell-based; P14735; HEK cells, FAbeta-B cleavage, fluorescence polarization; 0% vehicle, 100% cell-free pure enzyme wells; activation, % at 5.96 µM; 340,000 compounds, 0.073% hits; AID 493087;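 active = activation above the mean of all tested compounds plus 3 SD, set per screening campaign, cut at about 17% in these data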
# IDE cell inh = inhibits human insulin-degrading enzyme in HEK cells. P14735. FAbetaB cleavage, fluorescence polarization. inhibition, % at 5.59 µM. 320,000 compounds, 0.41% hits. AID 434962;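 active = percent inhibition above the average of all tested compounds plus 3 SD, set per screening campaign, cut at about 16% in these data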;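 note: IDE supplied by intact live HEK cells; FP after avidin binding of uncleaved biotin substrate so inhibition keeps polarization high; 0% = DMSO wells and 100% = 60 µM reference IDE inhibitor Ii1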
# ALR inh = human ALR oxidase inhibition via reduced H2O2 | purified ALR, DTT oxidation, H2O2 HRP-luminol luminescence | inhibition, % (no concentration beside the values) | 290,000 compounds, 3.8% hits | AID 485317;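 active = mean replicate inhibition above about 79%, with every replicate also reaching it, limit read from the data; inconclusive = only one of the two criteria met; inactive = mean below limit and not every replicate reaching it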
# Target sequence (P55789 whole entry, looked up): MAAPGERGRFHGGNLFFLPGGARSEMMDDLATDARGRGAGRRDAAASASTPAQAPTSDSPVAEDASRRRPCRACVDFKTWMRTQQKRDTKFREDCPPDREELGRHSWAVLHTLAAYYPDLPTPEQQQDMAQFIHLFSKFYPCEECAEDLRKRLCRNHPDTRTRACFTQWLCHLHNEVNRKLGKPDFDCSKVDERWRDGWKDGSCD
# M18AAP inhibitor = blocks P. falciparum M18 aspartyl aminopeptidase. recombinant PfM18AAP, H-Glu-NHMec fluorogenic cleavage. inhibition, % at 7.35 µM. 290,000 compounds, 1.2% hits;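 active = inhibition above the campaign mean inhibition over all tested compounds plus 3 SD, cut at about 28% in these data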;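 note: 0% = plate median of test compound wells and 100% = 2 mM ZnCl2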
# PolyA inh = blocks polyadenylation in yeast reporter cells; 300,000 compounds, 0.02% hits; activity score, % at 12 µM; S. cerevisiae SKY197-pL101 polyadenylation reporter, beta-gal luminescence; efflux-impaired pdr1/pdr3 knockout yeast; score 100 = 6 SD above DMSO; AID 1875;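 active = lowest replicate activity score at least 50, where 100 means six control SD above control mean; inconclusive = lowest score under 50 but half or more replicates reach 50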;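 note: yeast exposed to compound for 9 h at 30 °C; higher score means more reporter readthrough which indicates perturbed polyadenylation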
# Numbers without * were called inactive; u = inconclusive; x = no result shown. An excerpt weighted towards active compounds, which were near 4.1% of everything screened.
SMILES,CaV13 ICDI inh,IDE cell activ,IDE cell inh,ALR inh,M18AAP inhibitor,PolyA inh
O=C(O)COc1ccccc1/C=N/NC(=O)CSc1nnc(SCc2cccc3ccccc23)s1,-15,9,-2,97*,3,8
O=C(N/N=C/c1ccc([N+](=O)[O-])o1)C(=O)Nc1ccc(C(=O)O)cc1,-5,4,-2,-29,7,-1
Cc1nn(CCc2n[nH]c(=S)n2C2CCCCC2)c(C)c1Br,-4,-8,3,2,1,-1
COc1ccc2cc(C(=O)NCCCN3CCCC3=O)[nH]c2c1,-7,6,-1,-9,4,16
Cc1cc(C)cc([C@H]2C[C@]34CN(C(=O)OC(C)(C)C)S(=O)(=O)[C@H]3C[C@H]2O4)c1,-5,x,x,x,x,x
CCOC(=O)C(CC)(CCC(=O)O)c1csc(Nc2ccc(C)cc2)n1 (stereo unspecified),-4,2,1,99*,-6,-5
Cc1ccc(-n2nc(C)c(Sc3ccccc3[N+](=O)[O-])c2N)cc1,3,-4,5,87*,21,-7
C[C@H](CO)N1C[C@H](C)[C@@H](CN(C)C(=O)CCC(F)(F)F)OCc2cn(nn2)CCCC1=O,-4,x,x,x,x,x
O=C(O)/C=C/c1cn(Cc2ccccc2)nc1-c1ccccc1,x,-2,1,3,-3,-4
COc1ccc(NC2CCCN(C(=O)c3cccc(N4CCNC4=O)c3)C2)cc1 (stereo unspecified),-7,3,1,99*,5,1
O=c1c2ccc(Cl)cc2[nH]c(=S)n1CCCN1CCOCC1,9,-1,-2,95*,-4,3
CC(=O)N1CCN(C(=O)CCNS(=O)(=O)c2ccccc2)CC1,-6,0,-4,-6,x,x
Cc1nnc(NC(=O)CSc2ncc(-c3ccccc3)[nH]2)s1,13,-3,0,62,-12,3
CCC(Sc1nc(N)c(NC(=O)c2ccc(OC)cc2)c(=O)[nH]1)C(=O)O (stereo unspecified),67*,4,6,-1,-1,14
COc1cc(/C=N/NS(=O)(=O)c2ccc(C(C)(C)C)cc2)cc([N+](=O)[O-])c1O,-6,5,0,65,8,-4
CCC(=O)Nc1nc(-c2ccc3c(c2)OCCO3)cs1,-6,-7,3,86*,3,9
Cc1cc(C2(c3ccc(O)c(C)c3)OC(=O)c3ccccc32)ccc1O,-4,4,8,77*,-4,-10
CCOc1ccc(CCNC(=O)c2ccc(CS(=O)Cc3ccccc3Cl)o2)cc1 (stereo unspecified),-2,-6,8,98*,-7,-30
O=C(CSC1=NCCS1)Nc1ccc(S(=O)(=O)N2CCCCCC2)cc1,-7,2,-7,98*,0,-5
O=C(CCCC(=O)N(CC(=O)NC1CCCCC1)c1cccc(F)c1)Nc1ccccn1,-3,6,-1,x,1,0
O=C(CN1CCOc2ccccc21)NC1CCCCCCC1,-2,3,1,99*,3,-19
Cc1nn(CCc2n[nH]c(=S)n2C)c(C)c1Br,-5,1,1,94*,8,19
CCCCNC(=O)CC1N=C2c3ccccc3N=C(SCC(=O)Nc3cccc(OC)c3)N2C1=O (stereo unspecified),-4,3,-5,84*,-9,22
CNc1nnc(-c2cccc(N(C)C)c2)s1,-2,2,-2,99*,5,8
O=C(NC(=S)NCc1nc2ccccc2[nH]1)c1ccc(F)cc1,-14,4,-9,76*,-11,15
CC(=O)Nc1cccc(C(=O)/C=C/c2ccc(/C=C/C(=O)c3cccc(NC(C)=O)c3)cc2)c1,-5,x,-1,-3,-2,32
Cc1ccc(NC2CCCN(C(=O)c3ccccn3)C2)cc1C (stereo unspecified),-3,6,0,99*,9,7
O=C(O)CSc1nnc(SCc2cccc3ccccc23)s1,-6,2,2,98*,3,25
COc1cc(NS(=O)(=O)c2ccc(NC(=O)COc3ccc(C)cc3C)cc2)nc(OC)n1,-6,6,-4,x,0,1
CC(=O)NS(=O)(=O)c1ccc(NC(=S)NC(=O)C2CCC2)cc1,x,3,x,x,3,2
